Sampled rows, rich in hits. Any-hit rate of the full collection: about 10%.
NIH3T3 tox: kills NIH 3T3 cells; 4.3% of 94,000 active; Potency, µM (highest dose often 96.7 µM), for inactives: top-dose activity change, negative = cytotoxicity, usual class: inhibitors; NIH 3T3 viability, CellTiter-Glo ATP luminescence, 48-72 h; also: nearly all actives have a fitted effect of over 55% in size
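Viability of NIH 3T3 cells after 48 or 72 hr compound treatment at 37 °C was assessed by CellTiter-Glo, with luminescence imaged following a 10 min room-temperature step.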
GPT2 inhibitor: inhibitors of human GPT2 alanine aminotransferase. Q8TD30. Recombinant GPT2, coupled pyruvate oxidase/HRP Amplex Red fluorescence. Potency, µM (top dose mostly 57.7 µM), for inactives: at the highest dose activity change, negative = inhibition, actives largely listed as inhibitors. 0.25% of 100,000 active. AID 1671188; also: nearly all actives have a fitted effect of over 60% in size
Target sequence (Q8TD30 whole entry, looked up): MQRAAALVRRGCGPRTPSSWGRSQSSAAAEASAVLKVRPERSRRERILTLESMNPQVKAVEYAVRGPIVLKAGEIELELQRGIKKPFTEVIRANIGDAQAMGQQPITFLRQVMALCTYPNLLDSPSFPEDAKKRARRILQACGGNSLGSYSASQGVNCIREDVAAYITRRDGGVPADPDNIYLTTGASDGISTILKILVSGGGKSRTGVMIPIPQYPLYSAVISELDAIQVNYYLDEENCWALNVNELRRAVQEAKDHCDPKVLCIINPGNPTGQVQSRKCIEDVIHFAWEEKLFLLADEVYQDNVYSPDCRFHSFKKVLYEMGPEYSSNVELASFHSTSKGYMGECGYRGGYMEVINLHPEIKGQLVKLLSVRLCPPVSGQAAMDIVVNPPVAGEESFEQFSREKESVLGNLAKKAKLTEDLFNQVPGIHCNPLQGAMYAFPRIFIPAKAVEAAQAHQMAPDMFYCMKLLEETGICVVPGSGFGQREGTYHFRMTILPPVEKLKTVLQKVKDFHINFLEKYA
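Fluorescence read-out: pyruvate from GPT2 turnover coupled to pyruvate oxidase, HRP and Amplex Red (0.2mM ThPP, 0.2U/mL PO and HRP, 50uM Amplex final). Substrates 250uM a-KG, 2mM L-alanine; enzyme 10ng/uL; 30 min RT.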
NPR1 antag: antagonists of human natriuretic peptide receptor Npr1 | HEK293 hNpr1 GloSensor cGMP, ANP-stimulated luminescence | P16066 | Potency, µM (doses to about 46.3 µM), for the others: at the highest dose activity change, negative = inhibition, actives largely listed as inhibitors | AID 1347048 | 1.6% of 76,000 active; calls by dose curve; also: nearly all actives have a fitted effect of over 60% in size
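HEK293 cells stably expressing human Npr1 and cGMP GloSensor pGS-40F, loaded 2 h with 2% GloSensor reagent, given compound 30 min at room temperature. Luminescence read before and 20 min after 0.1 nM hNppA.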
HEK293 tox: cytotoxic compounds in HEK 293 cells | HEK 293 viability, ATP luminescence (CellTiter-Glo), 48-72 h | Potency, µM (doses to about 115 µM), for the others: at the highest dose activity change, negative = cytotoxicity, usual class: inhibitors | 6.6% of 94,000 active | AID 1345083; also: nearly all actives have a fitted effect of over 60% in size
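ATP-coupled CellTiter-Glo luminescence served as viability read-out, recorded 10 min after reagent addition at room temperature. HEK 293 cells, 250 cells/well, had been incubated with pintool-transferred compound for 48 or 72 hr at 37 degree Celsius.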
FLuc inh: blocks purified firefly luciferase enzyme activity. Potency, µM (series often up to 115 µM), usual class: inhibitors. 2.5% of 76,000 active. P08659. purified P. pyralis luciferase, luminescence, biochemical; also: nearly all actives have a fitted effect of over 65% in size
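Inhibitors were tested against purified firefly luciferase in a biochemical, low-substrate format (both substrates at 10uM) and luminescence measured with a CCD imager.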
Numbers without * were called inactive; i = inactive; ? = inconclusive; · = not tested or not shown; [ ] = dose if it differs, or a comment. Unless noted, calls follow the shape of the dose curve; as a rule, active = well fitted curve in the direction sought with a large enough effect; inconclusive = small, poorly fitted or top-dose-only effect, or another doubt; inactive = no such curve, though single readings can be large; an effect the other way counts as inactive or inconclusive. % is scaled to controls: 0 for no effect and ±100 for the full control effect; potency is read from the fitted curve at half-maximal effect.

SMILES	NIH3T3 tox	GPT2 inhibitor	NPR1 antag	HEK293 tox	FLuc inh
COc1ccc(C(=O)N2CCC3(CC2)OCC(C(=O)N2CCCC2)N3C(=O)c2ccc(F)cc2)cc1 (stereo not drawn)	-15%	-33%	2%	-16%	i
COc1ccc(-c2cccc(C(=O)N3CCC(NC(=O)c4ccccc4)CC3)c2)nn1	-27%	·	·	?	·
COc1ccc(Nc2ccnc(N3CCN(C(=O)C(C)(C)C)CC3)n2)cc1	?	i	·	?	·
O=C(NCc1cccc(Cl)c1)c1ccc2nnc(-c3ccc(F)cc3)n2c1	?	i	·	?	·
O=C(Cc1c[nH]c2ncc(-c3cccnc3)cc12)Nc1ccc(F)cc1	28µM*	0%[88.5 µM]	-15%[70.6 µM]	?	i
O=C1CC2(CCN(C(=O)c3ccc(CSc4ccccc4)o3)C2)C(=O)N1 (stereo not drawn)	-24%	3%	5%	?	i
CN1CCCC2(C1)CN(C)c1ccc(C(=O)NCC3CCCCC3)cc12 (stereo not drawn)	89µM*	i	4%[70.6 µM]	112µM*	i
N#Cc1cccc(CN2CCC3(CC2)CC(Cc2nc(C4CC4)no2)CCO3)c1 (stereo not drawn)	?	-2%	-30%	45µM*	i
Cc1cccc(-c2nc3cc(C(=O)NCC(C)C)ccc3o2)n1	?	i	·	?	·
O=C(C1CCOCC1)N1CCC2(CN[S+](=O)([O-])c3cnccc3O2)C1 (stereo not drawn)	i	i	·	3%	·
CC(C)c1ccc(-n2cc(CN3CCN(C(=O)N(C)C)CC3)cn2)cc1	-26%	-15%	-30%	?	28µM*
COc1cccc(-c2ccnc3nc(-c4cccs4)nn23)c1	?	-3%	-14%	?	16µM*
Cc1nc2c(c(-c3ccc(Cl)cc3)n1)CN([S+](=O)([O-])c1ccsc1)CC2	22µM*	-1%	12%	-28%	i
c1ccc(CN2CCC[C@H]2c2nc(-c3ccc(-n4ccnc4)nc3)no2)cc1	?	-21%[88.5 µM]	-3%[70.6 µM]	89µM*	i
O=C(Nc1cccnc1)c1ccnc(-c2nnc3ccc(N4CCOCC4)nn23)c1	100µM*	0%[88.5 µM]	9%[70.6 µM]	-10%[172 µM]	i
CCNC(=O)c1ccc2c(c1)OCCN(c1cccc(OC(F)(F)F)c1)C2	?	?	-29%[70.6 µM]	?	i
COc1ccc(CCNC(=O)c2cc3n(n2)CC(c2ccc4c(c2)OCO4)OC3)cc1OC (stereo not drawn)	?	-26%	?	?	i
O=C1Nc2ccc(-c3cccc(C(F)(F)F)c3)cc2C(=O)N2CCN(C(=O)c3cccnc3)C[C@H]12	-19%	5%	-4%	?	i
Cc1nn(-c2ccccc2[N+](=O)[O-])c(C)c1[C@@H]1C=C[C@@H](NCc2ccc(C(C)C)cc2)C1	?	i	?	20µM*	i
O=C1NC2(CCN(Cc3ccc(F)cc3)C2)COc2ccccc21 (stereo not drawn)	28µM*	2%[88.5 µM]	-16%[70.6 µM]	?	i
CN1c2cc(C(=O)NCc3cccs3)ccc2C(=O)N2CCCCC21 (stereo not drawn)	-21%	i	-2%	?	25µM*
O=C(NCCc1cccnc1)c1ccc(-c2nnc3ccc(NC(=O)C4CCC4)cn23)cc1	35µM*	i	-1%	?	i
COc1ccc(Nc2ccnc(N3CCC(C(=O)N(C)C)CC3)n2)cc1	-29%	1%	·	?	·
Cn1ncc2c(C(=O)NCc3ccc(F)cc3)cc(-c3ccccc3F)nc21	?	·	·	-12%	·
O=C(c1nc(-c2ccccc2)c2ccccn12)N1CCN(c2ncccn2)CC1	-21%	-3%	2%	79µM*	i
COc1ccccc1-c1ccc(C(=O)N2CCC(C(=O)NC3CCCC3)CC2)cc1	?	-17%	·	28µM*	·
COc1ccc(-c2cnc3[nH]cc(CC(=O)N4CCC(OC)CC4)c3c2)cc1	?	i	-13%[70.6 µM]	?	22µM*
COc1cccc(-c2nc(-c3c(C)noc3C)cc3c2cc(C)n3CCN(C)C)c1	10µM*	-6%[88.5 µM]	3%[70.6 µM]	45µM*	i
CC(C)C(=O)N1C[C@@H](Oc2ccccc2)C[C@@H]1C(=O)N1CCOCC1	-2%	i	-3%	-8%	i

Compound activity: PubChem, National Center for Advancing Translational Sciences (NCATS)
